For the test, the target named is Epidermal growth factor receptor (Homo sapiens) (UniProt P00533). The experiment in a line: compounds binding epidermal growth factor receptor – biochemical, small-molecule microarray, 635 nm fluorescence, primary screen (AID 1104).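 Note: score merges 667 nm emission intensity with spot signal to noise over triplicate slides.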 Conditions: EGFR binding, higher = more signal.
Epidermal growth factor receptor (Homo sapiens), sequence (P00533 whole entry, looked up): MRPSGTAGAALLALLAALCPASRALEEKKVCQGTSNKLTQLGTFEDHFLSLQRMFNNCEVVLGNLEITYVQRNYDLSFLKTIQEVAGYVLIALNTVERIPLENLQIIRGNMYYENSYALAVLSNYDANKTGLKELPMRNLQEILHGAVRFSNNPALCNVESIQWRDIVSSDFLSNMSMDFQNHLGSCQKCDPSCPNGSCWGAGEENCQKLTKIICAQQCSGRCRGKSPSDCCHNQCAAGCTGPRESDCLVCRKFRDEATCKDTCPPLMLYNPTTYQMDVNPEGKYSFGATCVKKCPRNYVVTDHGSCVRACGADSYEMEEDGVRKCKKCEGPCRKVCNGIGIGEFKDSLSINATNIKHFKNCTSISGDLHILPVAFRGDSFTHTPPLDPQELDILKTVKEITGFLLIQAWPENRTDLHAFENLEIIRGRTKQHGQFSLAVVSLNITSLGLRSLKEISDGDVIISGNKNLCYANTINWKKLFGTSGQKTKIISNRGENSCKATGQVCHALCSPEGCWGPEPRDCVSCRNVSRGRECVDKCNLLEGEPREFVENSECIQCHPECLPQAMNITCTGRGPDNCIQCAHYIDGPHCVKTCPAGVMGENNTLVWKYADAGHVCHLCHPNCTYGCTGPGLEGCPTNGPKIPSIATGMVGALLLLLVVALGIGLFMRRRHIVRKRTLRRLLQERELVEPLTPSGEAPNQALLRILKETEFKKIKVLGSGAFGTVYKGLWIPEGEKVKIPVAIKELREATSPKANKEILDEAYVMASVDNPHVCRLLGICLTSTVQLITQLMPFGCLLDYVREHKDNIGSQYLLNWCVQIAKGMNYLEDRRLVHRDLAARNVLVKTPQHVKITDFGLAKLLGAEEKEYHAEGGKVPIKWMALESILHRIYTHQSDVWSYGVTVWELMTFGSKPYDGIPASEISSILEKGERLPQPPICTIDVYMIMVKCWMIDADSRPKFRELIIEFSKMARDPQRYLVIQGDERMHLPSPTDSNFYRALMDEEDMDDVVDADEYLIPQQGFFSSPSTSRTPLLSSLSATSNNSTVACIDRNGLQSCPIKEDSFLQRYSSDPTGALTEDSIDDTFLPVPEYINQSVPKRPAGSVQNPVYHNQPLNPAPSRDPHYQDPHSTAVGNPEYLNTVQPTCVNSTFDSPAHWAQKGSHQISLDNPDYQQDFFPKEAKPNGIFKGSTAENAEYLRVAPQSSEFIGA
Compound `CC(C)CN1CCc2nc(-c3ccccc3)c3c(c2C1)CO[C@@H](C)C3` gave a composite z-score of 0.383.

Take `COCC#Cc1ccc([C@@H]2N[C@H](C(=O)O)CC[C@H]2C)cc1`: the composite z-score worked out at 0.362.

As to `C[C@@H](c1ccccc1)N1C(=O)[C@H]2[C@H]3[C@H](O)[C@H](O)CC(=NOC[C@@H](O)COCc4ccco4)[C@H]3CC[C@H]2C1=O`, the composite z-score came to 1.07.

In the case of `CCOC(=O)[C@H](CC(C)C)NC(=O)CCC1CC(OC(=O)NCc2ccc3c(c2)OCO3)CC2(CCCC(COC(=O)NCCc3ccc(Cl)cc3)O2)O1` (some centres undefined), the composite z-score was found to be 0.199.

`C#CCCCON=C1C[C@@H](O)[C@@H](O)[C@@H]2[C@@H]3C(=O)N(C4CCCCC4)C(=O)[C@@H]3CC[C@@H]12`: the composite z-score is 0.336.

`CC(C)=CCCC(C)=CCON=C1C[C@@H](O)[C@@H](O)[C@@H]2[C@@H]3C(=O)N(c4cccc(Oc5ccccc5)c4)C(=O)[C@@H]3CC[C@H]12` yielded a composite z-score of 0.348.

As for `COc1ccc(O[C@H]2C=C[C@@H](C#Cc3ccccc3)O[C@@H]2CO)cc1`, the composite z-score turned out to be 0.316.

On to `CCCNC(=O)OC[C@H]1O[C@H](CCON=C[C@@H](NS(=O)(=O)c2ccc(C)cc2)[C@H](C)C=CCC(=O)OC)C=C[C@@H]1Oc1ccc(OC)cc1`, for which the composite z-score was -0.147.

For the compound `COC(=O)[C@H](C)NC(=O)CCC1CC(OC(=O)NCc2cccc3ccccc23)CC2(CCCC(COC(=O)NCCCN3CCCC3=O)O2)O1` (some centres undefined), the composite z-score was 0.929.

Turning to `COC(=O)[C@H](C)NC(=O)CCC1CC(OC(=O)NCCc2ccc(F)cc2)CC2(CCCC(COC(=O)NCC3CCCCC3)O2)O1` (some centres undefined), the composite z-score is 0.501.

As to `COC(=O)[C@H](C)NC(=O)CCC1CC(OC(=O)NCc2ccc3c(c2)OCO3)CC2(CCCC(COC(=O)NCCc3ccc(Cl)cc3)O2)O1` (some centres undefined), the composite z-score was 0.351.

For the compound `COc1ccc(COC(=O)NN=C2C[C@@H](O)[C@@H](O)[C@@H]3[C@@H]4C(=O)N([C@@H](C)c5ccccc5)C(=O)[C@@H]4CC[C@@H]23)cc1`, the composite z-score worked out at 0.362.

In turn, `COc1ccc(O[C@H]2C=C[C@@H](c3ccccc3)O[C@@H]2COC(=O)CCC(C)=NOC[C@@H](O)COCc2ccco2)cc1` had a composite z-score of -2.8.

As for `CCN1C(=O)[C@H]2[C@H]3[C@H](O)[C@H](O)CC(=NOCC(C)C)[C@H]3CC[C@H]2C1=O`, the composite z-score was 0.732.

Turning to `CC(=O)OC[C@H]1O[C@H](C#CCC2CCCCC2)C=C[C@@H]1OC(C)=O`, the composite z-score came out at 0.362.

Turning to `CCN1C(=O)[C@H]2[C@H]3[C@H](O)[C@H](O)CC(=NOC[C@@H](O)[C@H]4O[C@@H]5OC(C)(C)O[C@@H]5[C@H]4O)[C@@H]3CC[C@H]2C1=O`, the composite z-score was 0.227.

The compound `C[C@@H]1CC[C@@H](C(=O)O)N[C@H]1c1cccc(N2CCOCC2)c1` yielded a composite z-score of 0.797.

`CCOC(=O)NN=C1C[C@@H](O)[C@@H](O)[C@@H]2[C@@H]3C(=O)N(c4ccc(F)cc4F)C(=O)[C@@H]3CC[C@H]12`: the composite z-score is 0.742.

The compound `CCC1=NOC(CCC2CC(OC(=O)NCc3cccc4c3OCO4)CC3(CCCC(COC(=O)NCCc4ccc(Cl)cc4)O3)O2)C1` (centres undefined) yielded a composite z-score of -0.0917.

With `CCOC(=O)CCN1C(=O)[C@H]2[C@H]3[C@H](O)[C@H](O)CC(=NO[C@@H]4O[C@H](CO)[C@@H](O)[C@H](O)[C@H]4O)[C@@H]3CC[C@H]2C1=O`, the composite z-score was 1.05.

`CCOC(=O)[C@H](CC(C)C)NC(=O)CCC1CC(OC(=O)NCc2ccc3c(c2)OCO3)CC2(CCCC(COC(=O)NCc3ccccc3)O2)O1` (some centres undefined) registered a composite z-score of 0.316.

With `CC(C)C(=O)N[C@H]1CCCN1C(=O)C=Cc1ccccc1`, the composite z-score was found to be 0.43.

For the compound `COC(=O)[C@H](C)NC(=O)CCC1CC(OC(=O)NCc2cccc3ccccc23)CC2(CCCC(COC(=O)NCc3ccccc3)O2)O1` (some centres undefined), the composite z-score is 0.445.

As for `CCOC(=O)[C@H](CC(C)C)NC(=O)CCC1CC(OC(=O)NCCc2ccc(F)cc2)CC2(CCCC(COC(=O)NCc3cccc4ccccc34)O2)O1` (some centres undefined), the composite z-score was found to be 0.55.

On to `COC(=O)CC=C[C@@H](C)[C@@H](C=NOC(C)CN1CCCCc2nc(C)c(C)cc21)OC` (some centres undefined), for which the composite z-score was 0.686.

With `CCN1C(=O)[C@H]2[C@H]3[C@H](O)[C@H](O)CC(=NOC[C@@H](O)COCc4ccco4)[C@H]3CC[C@H]2C1=O`, the composite z-score was 0.816.

`COCCNC(=O)OCC1CCCC2(CC(OC(=O)NCc3cccc4ccccc34)CC(CCC(=O)N[C@@H](C)C(=O)OC)O2)O1` (some centres undefined): the composite z-score worked out at 0.709.

Regarding `CC(=O)OC[C@H]1O[C@@H](ON=C(C)CCN2CCCCc3nc(C)c(C)cc32)[C@H](OC(C)=O)[C@@H](OC(C)=O)[C@@H]1OC(C)=O`, the composite z-score turned out to be 1.11.

With `O=C1C=C[C@@H](O)[C@@H]2[C@@H]3C(=O)N(c4cccc(Oc5ccccc5)c4)C(=O)[C@@H]3CC[C@@H]12`, the composite z-score came out at 0.386.
